Test results as given in the supplement of paper PMC13380429.

Tested on: Vero E6 infected with SARS-CoV-2
Assay: inhibition of SARS-CoV-2 cytopathic effect; higher = more antiviral protection, active = above 15
Conditions: 48 h

Measured: inhibition of SARS-CoV-2 cytopathic effect

O=C(O)/C=C/c1ccc(-c2ccc(O)c(C34CC5CC(CC(C5)C3)C4)c2)cc1 [adarotene]
inactive: 1 nM -0.41% | 8.33 nM -0.4% | 100 nM 0.7% | 833.33 nM -4.11% | 10000 nM -6.23%

CCC(=O)c1ccc(OCC(O)CN2CCN(c3ccccc3)CC2)cc1 (stereo not given) [centpropazine]
inactive: 1 nM -4.09% | 8.33 nM -0.61% | 100 nM -2.65% | 833.33 nM -0.96% | 10000 nM -0.58%

Cc1ccc2c(c1)c1c(n2CCc2ccc(C)nc2)CCN(C)C1 [latrepirdine]
inactive: 1 nM 1.25% | 8.33 nM -0.5% | 100 nM -0.92% | 833.33 nM 0.73% | 10000 nM 0.87%

COC(=O)N[C@H](C(=O)N1CCC[C@H]1c1nc(-c2ccc3c(c2)O[C@@H](c2ccccc2)n2c-3cc3cc(-c4c[nH]c([C@@H]5CCCN5C(=O)[C@@H](NC(=O)OC)C(C)C)n4)ccc32)c[nH]1)C(C)C [elbasvir]
inactive: 1 nM 1.03% | 8.33 nM 1.52% | 100 nM 0.09% | 833.33 nM -1.19% | 10000 nM -4.27%

CCCCCCCCCCCCCCCC(=O)OC[C@H](O)[C@H]1OC(=O)C(O)=C1O [L-ascorbyl-6-palmitate]
inactive: 1 nM 2.02% | 8.33 nM 0.04% | 100 nM 0.01% | 833.33 nM 0.96% | 10000 nM -0.63%

CCOc1nc2cccc(C(=O)OCc3oc(=O)oc3C)c2n1Cc1ccc(-c2ccccc2-c2noc(=O)[nH]2)cc1 [azilsartan-medoxomil]
inactive: 1 nM 0.24% | 8.33 nM 1.14% | 100 nM 2.01% | 833.33 nM 1.93% | 10000 nM -0.28%
